“And” between values parts separate entries of the source, which are not always exact repeats. Identical values can stand only once. Results filed as inconclusive are left out. A call without a number means that no potency is given here. A structure can be active in one record and inactive in another. The source made the active and inactive calls. The call rests on the fitted dose curve; in most records, active means well fitted cell-killing curve with a large enough effect; inconclusive means small, poorly fitted or top-dose-only effect, or effect the other way; inactive means flat fitted curve, though single readings scatter.
Potency means the concentration at half of the fitted maximal effect.

One assay deals with SKOV3. Put plainly: Primary qHTS to identify gynecologic anti-cancer compounds using libraries of approved drugs and bioactive compounds (AID 1345084). Further: nearly all actives have a fitted effect of over 55% in size. The settings on record: Gynecologic cancer cell panel viability, ATPlite luminescence, 48 h; series mostly up to 57.5 µM. In short, it runs like this:
(§1)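 Measured: luminescence after ATPlite addition (15 min, RT). Exposure: 48 h, 37 C, 5% CO2.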
In the case of `O=c1[nH]c2ccccc2n1CCCN1CCC(n2c(=O)[nH]c3cc(Cl)ccc32)CC1`, the Potency result is “inactive”.

Regarding `C[C@]12CCC(=O)C(O)=C1CC[C@@H]1[C@@H]2CC[C@]2(C)C(=O)CC[C@@H]12`, the Potency result is “inactive”.

Take `CC[N+]1(C)CCCC(OC(=O)C(O)(c2ccccc2)c2ccccc2)C1` (centres undefined): the Potency result was “inactive”.

Regarding `CCCC(C)(COC(N)=O)COC(=O)NC(C)C` (centres undefined), the Potency entry was “inactive”.

For the compound `C[C@H]1O[C@@H](O[C@H]2[C@@H](O)C[C@H](O[C@H]3[C@@H](O)C[C@H](O[C@H]4CC[C@@]5(C)[C@H](CC[C@@H]6[C@@H]5CC[C@]5(C)[C@@H](C7=CC(=O)OC7)CC[C@]65O)C4)O[C@@H]3C)O[C@@H]2C)C[C@H](O)[C@@H]1O`, the Potency was 251 nM (active) and 112 nM (active).

Regarding `C=C(C)[C@H]1Cc2c(ccc3c2O[C@@H]2COc4cc(OC)c(OC)cc4[C@@H]2C3=O)O1`, the Potency was 0.282 µM (active).

Regarding `N[C@@H](Cc1ccc(N(CCCl)CCCl)cc1)C(=O)O`, the Potency result is “inactive”.

For `C=C1C[C@@H]2[C@H](CC[C@]3(C)C(=O)CC[C@@H]23)[C@@]2(C)C=CC(=O)C=C12`, the Potency entry is “inactive”.

For `COc1ccc(Cc2nccc3cc(OC)c(OC)cc23)cc1OC`, the Potency is 25.1 µM (active).

With `CNC(=O)c1ccc(N2C(=S)N(c3ccc(C#N)c(C(F)(F)F)c3)C(=O)C23CCC3)cc1F`, the Potency entry was “inactive”.

As to `COc1ccc2c(c1OC)CN1CCc3cc4c(cc3C1C2)OCO4` (centres undefined), the Potency entry was “inactive”.

Regarding `Oc1cc(Cl)ccc1Oc1ccc(Cl)cc1Cl`, the Potency was 35.5 µM (active) and inactive.

Turning to `CC(=O)Nc1cc([As](=O)(O)O)ccc1O`, the Potency result was “inactive”.

With `N#CC(C#N)=Cc1ccc(O)c(O)c1`, the Potency entry was “inactive”.

For `CCOC(=O)C1(c2ccccc2)CCN(CCC(C#N)(c2ccccc2)c2ccccc2)CC1`, the Potency result is “inactive”.

Take `Clc1ccc(COC(Cn2ccnc2)c2ccc(Cl)cc2Cl)cc1` (centres undefined): the Potency was 28.2 µM (active).

`Oc1ccc(Cl)cc1Cc1ccccc1`: the Potency result is “inactive”.

In the case of `CN(C)[C@@H]1C(=O)C(C(N)=O)=C(O)[C@@]2(O)C(=O)C3=C(O)c4c(O)cccc4[C@@](C)(O)[C@H]3C[C@@H]12`, the Potency result is “inactive”.

In the case of `CCCN1CCC[C@@H]2Cc3nc(N)ncc3C[C@H]21`, the Potency entry is “inactive”.

As for `CCCC1CCCCN1` (centres undefined), the Potency result is “inactive”.

A further assay has as its system Tov-21-G. The description is as above. The settings on record: Gynecologic cancer cell panel viability, ATPlite luminescence, 48 h; series mostly up to 57.5 µM. In short, it runs like this:
as §1
For `O=c1[nH]c2ccccc2n1CCCN1CCC(n2c(=O)[nH]c3cc(Cl)ccc32)CC1`, the Potency entry was “inactive”.

On to `C[C@]12CCC(=O)C(O)=C1CC[C@@H]1[C@@H]2CC[C@]2(C)C(=O)CC[C@@H]12`, for which the Potency entry was “inactive”.

On to `C#CCOC(C(=O)OCCN(C)C)(c1ccccc1)c1ccccc1`, for which the Potency entry is “inactive”.

Take `CC(C)=CCOc1c2occc2cc2ccc(=O)oc12`: the Potency entry was “inactive”.

For the compound `CC[N+]1(C)CCCC(OC(=O)C(O)(c2ccccc2)c2ccccc2)C1` (centres undefined), the Potency result is “inactive”.

For the compound `CCCC(C)(COC(N)=O)COC(=O)NC(C)C` (centres undefined), the Potency result is “inactive”.

As to `c1ccc2c(c1)OCC(C1=NCCN1)O2` (centres undefined), the Potency was 15.8 µM (active).

On to `CNC(=O)N1N=C(c2ccc(N)cc2)c2cc3c(cc2CC1C)OCO3` (centres undefined), for which the Potency entry was “inactive”.

Take `Clc1ccc(CCC(Cn2ccnc2)Sc2c(Cl)cccc2Cl)cc1` (centres undefined): the Potency entry was “inactive”.

Regarding `C[C@H]1O[C@@H](O[C@H]2[C@@H](O)C[C@H](O[C@H]3[C@@H](O)C[C@H](O[C@H]4CC[C@@]5(C)[C@H](CC[C@@H]6[C@@H]5CC[C@]5(C)[C@@H](C7=CC(=O)OC7)CC[C@]65O)C4)O[C@@H]3C)O[C@@H]2C)C[C@H](O)[C@@H]1O`, the Potency was 112 nM (active) and 100 nM (active).

As for `C=C(C)[C@H]1Cc2c(ccc3c2O[C@@H]2COc4cc(OC)c(OC)cc4[C@@H]2C3=O)O1`, the Potency is 3.98 µM (active).

With `N[C@@H](Cc1ccc(N(CCCl)CCCl)cc1)C(=O)O`, the Potency entry was “inactive”.

In the case of `Cc1cc(SCc2sc(-c3ccc(C(F)(F)F)c(F)c3)nc2C)ccc1OCC(=O)O`, the Potency result is “inactive”.

On to `COc1ccc(Cc2nccc3cc(OC)c(OC)cc23)cc1OC`, for which the Potency entry is “inactive”.

In the case of `CNC(=O)c1ccc(N2C(=S)N(c3ccc(C#N)c(C(F)(F)F)c3)C(=O)C23CCC3)cc1F`, the Potency entry is “inactive”.

`COc1ccc2c(c1OC)CN1CCc3cc4c(cc3C1C2)OCO4` (centres undefined): the Potency entry is “inactive”.

On to `Oc1cc(Cl)ccc1Oc1ccc(Cl)cc1Cl`, for which the Potency result is “inactive”.

As to `CC(=O)Nc1cc([As](=O)(O)O)ccc1O`, the Potency entry was “inactive”.

In the case of `C#CCN(C)[C@H](C)Cc1ccccc1`, the Potency result was “inactive”.

`CCOC(=O)C1(c2ccccc2)CCN(CCC(C#N)(c2ccccc2)c2ccccc2)CC1`: the Potency result was “inactive”.

Turning to `CC[C@@H](CO)NC(=O)[C@@H]1C=C2c3cccc4[nH]cc(c34)C[C@H]2N(C)C1`, the Potency entry is “inactive”.

For the compound `Oc1ccc(Cl)cc1Cc1ccccc1`, the Potency result was “inactive”.

As for `CCC(=O)C(CC(C)N(C)C)(c1ccccc1)c1ccccc1` (centres undefined), the Potency entry was “inactive”.

With `CC(C)CC(N(C)C)C1(c2ccc(Cl)cc2)CCC1` (centres undefined), the Potency result is “inactive”.

With `FC(F)(F)c1cccc(C2=CCN(CCc3ccc4ccccc4c3)CC2)c1`, the Potency result was “inactive”.

Take `CN(C)[C@@H]1C(=O)C(C(N)=O)=C(O)[C@@]2(O)C(=O)C3=C(O)c4c(O)cccc4[C@@](C)(O)[C@H]3C[C@@H]12`: the Potency result was “inactive”.

Consider `CCCN1CCC[C@@H]2Cc3nc(N)ncc3C[C@H]21`, for which the Potency entry was “inactive”.

For the compound `CCCC1CCCCN1` (centres undefined), the Potency result is “inactive”.

`CCC(COC(=O)c1cc(OC)c(OC)c(OC)c1)(c1ccccc1)N(C)C` (centres undefined): the Potency result is “inactive”.

The values above are taken from PubChem BioAssay (NCATS).
